Compounds with a hit are over-represented: about 5.7% of the library has one in this group of screens.
L3MBTL1 inh = blocks human L3MBTL1; Potency, µM (titrated, usually from 57.1 µM), for inactives: at the top dose activity, negative = inhibition, hits mostly inhibitors; AlphaScreen L3MBTL1–H3K9me1 peptide binding; 0.66% of 230,000 active; further: potency means the concentration at half of the fitted maximal effect; on the % scale 0 is the no-effect control and ±100 the full control effect; nearly all actives have a fitted effect of over 60% in size
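L3MBTL1 (50 nM) pre-complexed 30 min with biotinylated H3(1-15)K9me1 peptide (75 nM), then compounds added for 30 min at room temperature; AlphaScreen streptavidin donor/nickel chelate acceptor beads (10 ug/mL final) read after 30 min dark incubation.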
JMJD2E inh = inhibitors of human JMJD2E histone demethylase | JMJD2E catalytic domain, FDH-coupled NADH fluorescence (FDH is formaldehyde dehydrogenase) | Potency, µM (highest dose often 57.1 µM), inactives show at the top dose activity change, negative = inhibition, usual class: inhibitors | 1.6% of 230,000 active | AID 2147; active means well fitted inhibition curve with a large enough effect, not every such curve was filed as active; inconclusive means small, poorly fitted or top-dose-only effect, or another doubt; inactive means no such curve, though single readings can be large or run the other way;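 further: potency means the concentration at half of the fitted maximal effect; 0% = wells with enzyme and -100% = buffer wells without enzyme; nearly all actives have a fitted effect of over 50% in size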
Target sequence (B2RXH2 1-337 limits assumed): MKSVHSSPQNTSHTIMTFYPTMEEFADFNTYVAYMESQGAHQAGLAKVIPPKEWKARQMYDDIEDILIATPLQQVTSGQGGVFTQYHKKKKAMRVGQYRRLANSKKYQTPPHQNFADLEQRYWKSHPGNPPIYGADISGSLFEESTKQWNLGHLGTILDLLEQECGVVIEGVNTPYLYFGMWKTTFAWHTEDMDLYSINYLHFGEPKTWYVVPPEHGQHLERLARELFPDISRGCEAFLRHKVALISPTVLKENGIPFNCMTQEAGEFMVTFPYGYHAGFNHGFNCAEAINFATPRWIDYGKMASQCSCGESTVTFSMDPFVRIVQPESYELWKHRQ
JMJD2A Tudor = inhibitors of human JMJD2A Tudor domain; AID 504339; O75164; Potency, µM (highest dose often 114 µM), inactives show at the highest dose activity change, negative = inhibition, usual class: inhibitors; 4.4% of 390,000 active; AlphaScreen JMJD2A-Tudor / H3K4me3 peptide binding; further: potency means the concentration at half of the fitted maximal effect; on the % scale 0 is the no-effect control and ±100 the full control effect; nearly all actives have a fitted effect of over 50% in size
PI5P4K alpha inh = blocks human PI5P4K alpha kinase activity. PI5P4Kalpha enzyme, ADP-Glo luminescence, 60 min; active compounds read low. max response, %. 1.2% of 330,000 active; active means max response of -50% or lower; inconclusive means between -30% and -50%; inactive means -30% or higher; further: value at the top dose of about 77 µM; on the % scale 0 is the no-effect control and ±100 the full control effect
Target sequence (P48426 whole entry, looked up): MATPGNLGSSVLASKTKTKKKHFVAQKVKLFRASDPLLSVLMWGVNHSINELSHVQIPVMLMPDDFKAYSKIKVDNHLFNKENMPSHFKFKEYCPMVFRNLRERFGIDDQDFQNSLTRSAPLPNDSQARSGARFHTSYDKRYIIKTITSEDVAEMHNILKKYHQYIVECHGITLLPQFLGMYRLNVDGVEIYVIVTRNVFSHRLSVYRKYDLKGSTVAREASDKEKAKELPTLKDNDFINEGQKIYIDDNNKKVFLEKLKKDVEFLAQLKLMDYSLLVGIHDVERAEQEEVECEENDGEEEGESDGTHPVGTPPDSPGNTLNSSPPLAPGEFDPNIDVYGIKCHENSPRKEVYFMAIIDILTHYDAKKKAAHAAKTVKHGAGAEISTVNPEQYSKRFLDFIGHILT
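Compounds were pin-transferred onto PI5P4Kalpha and substrate in HEPES pH 7.4 buffer with EGTA, CHAPS and 5% DMSO. ATP (5 microM final) started the reaction, which ran 60 minutes at room temperature before ADP-Glo detection.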
HP1b chromo inh = blocks HP1-beta chromodomain binding to methylated histone tails; AlphaScreen HP1-beta / biotin-H3K9me3 peptide binding; Potency, µM (top dose mostly 114 µM), for inactives: top-dose activity change, negative = inhibition, actives largely listed as inhibitors; 0.56% of 390,000 active; AID 540317; further: potency means the concentration at half of the fitted maximal effect; nearly all actives have a fitted effect of over 70% in size
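HP1-beta protein (50 nM final) preincubated 30 min at room temperature with biotinylated H3(1-18)K9me3 peptide (50 nM) in PBS pH 7.4, 0.01% Tween-20, then compound added for 30 min. AlphaScreen streptavidin donor/nickel chelate acceptor beads (10 ug/mL final), 30 min dark, luminescence read.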
BAZ2B inh = blocks human BAZ2B | AlphaScreen BAZ2B-H3K14Ac peptide displacement | Potency, µM (titrated, usually from 114 µM), for inactives: top-dose activity change, negative = inhibition, actives largely listed as inhibitors | 4.4% of 360,000 active | AID 504333; further: potency means the concentration at half of the fitted maximal effect; on the % scale 0 is the no-effect control and ±100 the full control effect; nearly all actives have a fitted effect of over 60% in size
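AlphaScreen displacement of biotin-H3(5-23)K14Ac peptide (50 nM final) from BAZ2B (50 nM final) in PBS pH 7.4, 0.01% Tween-20; complex preformed 30 min RT, then compounds (top 110 uM) 30 min RT, beads 20 min dark.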
An asterisk follows results filed as active; ? = inconclusive; / = not tested or not shown; [ ] = dose if it differs, or a comment. Unless noted, the call rests on the fitted dose curve; in most records, active means well fitted inhibition curve with a large enough effect; inconclusive means small, poorly fitted or top-dose-only effect; inactive means no such curve, though single readings can be large or run the other way.

SMILES	L3MBTL1 inh	JMJD2E inh	JMJD2A Tudor	PI5P4K alpha inh	HP1b chromo inh	BAZ2B inh
C=CCOc1ccc(CNc2nccs2)cc1OCC	-22%	?	-12%	10	13%	0%
Oc1cc2c(cc1O)C1c3ccc(O)c(O)c3OCC1(O)C2 (stereo unspecified)	?	0.71µM*	3.5µM*	-74*	?	45µM*
COc1ccnc(CS(=O)c2nc3cc(C(O)(F)F)ccc3[nH]2)c1OC (stereo unspecified)	/	/	79µM*	3	22%	-1%
Clc1ccc(-c2nc3ccccn3c2CN2CCCCC2)cc1	-17%	?	-16%	0	12%	-32%
CC1CCN(CCOCCOc2ccc(Cl)cc2Br)CC1	-1%	2%	4.5µM*	/	?	79µM*
CCc1cccc(C)c1NC(=O)CCS(=O)(=O)c1cc(Br)cc2c1N(C(=O)C1CC1)CC2	/	/	-17%	/	-11%	-28%
N#C/C(=C\c1ccc(O)c([N+](=O)[O-])c1)c1nc2ccccc2s1	-10%	-17%	20µM*	-26	?	25µM*
c1cnc2ccc3ncccc3c2c1	-22%	18µM*	-7%[11.4 µM]	-21	54%	-17%
COc1cc(C2C(C#N)=C(N)Oc3cc(N(C)C)ccc32)cc2c1OCO2 (stereo unspecified)	0%	-7%	50µM*	/	?	45µM*
O=C(c1cccnc1)c1ncc(C(F)(F)F)cc1Cl	/	/	0%	-5	43%	-4%
COC(=O)C1=C(C)OC(N)=C(C#N)C1c1cc2cccc(C)c2nc1Cl (stereo unspecified)	-9%	?	/	/	/	79µM*
CCCN(CCC)C(=O)Cn1c(=O)n(-c2cccc(C)c2)c(=O)c2c1c1cc(OC)ccc1n2C	/	/	4%	/	52%	2%
Clc1ccc(CN2CCCCCCC2)cc1Cl	14%	-28%	28µM*	0	-38%	-12%
O=C(CSc1ccccn1)N/N=C/c1cc([N+](=O)[O-])ccc1O	/	13µM*	?	-20	59%	45µM*
O=C1Nc2ccccc2C1(O)C/C(=N/O)c1ccccc1 (stereo unspecified)	8%	7%	20µM*	-11	-16%	-11%
CN1CCc2ccc3c4c2[C@]1(C)Cc1cccc(c1-4)OCO3	/	/	-34%	/	/	/
COC(=O)c1ccc(Cn2c(SCc3ccccc3F)nc3ccncc32)cc1	/	/	-15%	/	38%	-14%
O=[N+]([O-])c1ccc(NN=Cc2cccc3ccccc23)nc1	/	/	-15%	1	2%	/
CCc1ccc(-n2cccc2/C=C2/C(=N)N3C(=NC2=O)SN=C3S(C)(=O)=O)cc1	?	-17%	56µM*	-61*	-3%	40µM*
Cc1ccc2nc(-c3ccc(NC(=O)c4ccco4)cc3)[nH]c2c1	11%	?	-34%	/	-20%	-16%
Cc1nn(-c2ccccc2)c(C)c1/C=N/N1CCN(c2ccccn2)CC1	?	-2%	?	2	?	45µM*
CCCOc1cccc(C(=O)N(Cc2cc(OC)c(OC)c(OC)c2)C2CCS(=O)(=O)C2)c1 (stereo unspecified)	/	/	-10%	/	24%	-10%
CCN1CCc2c(sc(-n3cccc3)c2C(C)NC(=O)Nc2ccc(C(=O)OC)cc2)C1 (stereo unspecified)	/	/	?	/	-11%	?
O=c1[nH]c(CN2CCN(c3ccccc3O)CC2)nc2ccccc12	-4%	0%	8.9µM*	-7	9%	-8%
COc1cccc(NC(=O)Cc2ccc(NC(=O)N3CCCCc4ccccc43)cc2)c1	/	/	11µM*	/	3%	-1%
SMILES	L3MBTL1 inh	JMJD2E inh	JMJD2A Tudor	PI5P4K alpha inh	HP1b chromo inh	BAZ2B inh
O=C(N/N=C/c1ccco1)c1cnccn1	-3%	-3%	?	/	11%	9%
CC(=O)c1cccc(NC(=O)C(CC(C)C)NS(=O)(=O)c2ccc3c(c2)CCN3C(C)=O)c1 (stereo unspecified)	/	/	-13%	/	29%	/
CC(C)CCN(Cc1ccco1)C(=O)Cn1ncc2c([nH]c3ccccc32)c1=O	/	/	-16%	/	19%	-2%
CCc1nnc(NS(=O)(=O)c2ccc(Nc3ccc([N+](=O)[O-])c4nonc34)cc2)s1	?	-1%	?	-57*	?	22µM*
COc1cccc(C2C(C(=O)c3cc4ccccc4o3)=C(O)C(=O)N2c2cc(C)on2)c1 (stereo unspecified)	/	/	-24%	-3	2%[57 µM]	-2%
Cc1ccc(-n2c(-c3cnccn3)n[nH]c2=S)cc1	4%	-1%	8.9µM*	2	36%	79µM*
Cc1cc(/C=N/NC(=O)C(O)(c2ccccc2)c2ccccc2)c(C)n1-c1cccc(C(=O)O)c1	?	?	?	-51*	-4%	56µM*
COc1ccc(OC)c(NC(=O)Cn2ccc3ccccc3c2=O)c1	/	/	-13%	/	26%	-21%
CC(=O)Nc1ccc(NC(=S)NC(=O)/C=C/c2ccco2)cc1	2%[2.29 µM]	/	?	-64*	7%	?
Cc1cc(C)c2sc(N(Cc3cccnc3)C(=O)CCS(=O)(=O)c3ccccc3)nc2c1	/	/	-14%	/	19%	-9%
O=S(=O)(c1cccc(F)c1)N1CCN(S(=O)(=O)c2ccc3c(c2)OCCO3)CC1	/	/	-19%	/	/	/
O=C(CCCCCn1c(=O)[nH]c2ccsc2c1=O)NCc1ccccc1	/	/	0%	/	43%	1%
CCN(CC)CCNc1ccc(CO)c2oc3cc(Cl)ccc3c(=O)c12	/	/	/	-18	/	/
Nc1ccc(C2(c3ccc(N)cc3)OC(=O)c3ccccc32)cc1	-5%	/	35µM*	1	-2%	-28%
C/C(=N\NC(N)=S)C1(C)CC2(CC(C)(C)OC2=O)C(=O)O1 (stereo unspecified)	3%	4%	-7%	-2	10%	3%
Oc1cccc(C=Nc2cccc3ccccc23)c1O	?	/	14µM*	-90*	?	45µM*
O=C(NNS(=O)(=O)c1ccc(F)cc1)c1ccccc1F	0%	/	-13%	3	29%	-4%
O=C(COc1ccc2ccccc2c1)N/N=C/c1ccccn1	3%	-21%	?	-8	?	9%

Source: PubChem (National Center for Advancing Translational Sciences (NCATS))
